Screen size: about 330,000 compounds; about 560 (0.17%) were called active.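 How the source made its calls: active means activation at or above 40% of the spot to cytoplasm intensity ratio, with at least 20 cells analyzed; inconclusive means wells under 20 cells, flagged as cytotoxic or low count; inactive means the rest.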 Many of the other results were omitted from the sample, so actives are more common in it than they were.
Legend:
[1] = agonists of human NTR1, primary screen, imaging, U2OS cells, beta-arrestin-GFP, high content (AID 493036); settings: NTR1-U2OS beta-arrestin-GFP spot imaging, agonist mode; measured here: cell count, cytotoxicity flag; at 20 µM;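 on activation: 0% = DMSO without peptide and 100% = 100 nM NTR1 peptide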
[2] = molecular target: Neurotensin receptor type 1 (Homo sapiens) (UniProt P30989); assay: as above; settings: NTR1-U2OS beta-arrestin-GFP spot imaging, agonist mode; at 20 µM; stronger effect = higher value
Sequence of Neurotensin receptor type 1 (Homo sapiens) (P30989 whole entry, looked up): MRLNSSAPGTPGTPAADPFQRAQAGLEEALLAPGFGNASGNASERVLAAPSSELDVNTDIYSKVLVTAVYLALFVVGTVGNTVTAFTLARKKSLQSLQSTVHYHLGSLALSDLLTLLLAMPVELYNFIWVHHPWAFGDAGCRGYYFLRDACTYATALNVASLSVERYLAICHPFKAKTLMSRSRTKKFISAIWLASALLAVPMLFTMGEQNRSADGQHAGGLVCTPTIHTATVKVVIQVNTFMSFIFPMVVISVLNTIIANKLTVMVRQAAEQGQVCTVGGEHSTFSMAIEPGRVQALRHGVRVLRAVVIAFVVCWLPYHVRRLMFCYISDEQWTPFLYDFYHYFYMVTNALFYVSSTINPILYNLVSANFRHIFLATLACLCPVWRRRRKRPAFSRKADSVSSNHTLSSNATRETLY

| SMILES | cell count [1] [cells] | activation [2] |
| --- | --- | --- |
| COC(=O)C1=C(c2cc3ccccc3s2)C[C@@H]2CC[C@H]1N2C(=O)NCCO | 97 | 0.3% (inactive) |
| O=C(O)COc1ccccc1/C=C1\C(=O)NC(=O)N(CCC2=CCCCC2)C1=O | 52 | 0% (inactive) |
| O=C1NC(=O)N(c2ccccc2)C(=O)/C1=C/c1ccc([N+](=O)[O-])s1 | 47 | -0.1% (inactive) |
| Cc1cccc(N2C(=O)NC(=O)/C(=C\c3cnn(-c4ccccc4)c3)C2=O)c1 | 57 | 45.7% (active) |
| O=C(CCCn1c(=O)[nH]c2cc(Cl)ccc2c1=O)N1CCC2(CC1)OCCO2 | 62 | 1.7% (inactive) |
| CC1CCCCN1Cc1cccnc1 (stereo not given) | 41 | 1.8% (inactive) |
| COc1ccc(C(=O)C2CN(C)CC2C(=O)c2ccc(OC)cc2)cc1 (stereo not given) | 41 | -0.1% (inactive) |
| O=C1NC(=O)N(CCc2ccc(F)cc2)C(=O)/C1=C/C=C/c1ccccc1 | 50 | 41.5% (active) |
| COc1cccc(N2C(=O)NC(=O)/C(=C\c3ccc([N+](=O)[O-])s3)C2=O)c1 | 25 | -0.6% (inactive) |
| O=C1NC(=O)N(Cc2ccco2)C(=O)/C1=C\c1ccc(-c2ccc(F)cc2)o1 | 62 | 23.3% (inactive) |
